Measurements published in PubChem BioAssay (NCI).
This is part of a sample that, as a whole, favours compounds with a hit. Of some 83,000 tested, about 20% had one in any assay.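 Percent growth is the endpoint: 0 to 100 indicates growth inhibition (40 means 60% inhibition), 0 means no net growth, and negative values indicate cell death.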 A number with no mark means an inactive call. The source made the active and inactive calls. Rule for the calls: active = growth percent below 10; inactive = the rest.

tested on: LOX IMVI melanoma; assay: NCI-60 one-dose screen, 48 h (100 = growth as untreated, 0 = no growth, -100 = all killed); conditions: 10 µM unless noted

Point of comparison: CC(=O)c1sc(-c2ccccc2)cc1N, growth 104%. Against it:
- COc1ccc(/C=C2\COc3ccc(O)cc3C2=O)c(OC)c1 — lower, 45.4%
- CN(C)CCC(O)(Cc1ccccc1)c1ccccc1 (stereo not drawn) — lower, 99.2%
- COc1ccc(-c2cc(-c3ccc(Nc4nc(Nc5ccccc5)nc(Nc5ccc(Cl)cc5)n4)cc3)nc(N)n2)cc1 — lower, 55%
- OC(COc1cccc2ccccc12)CN1CCN(c2ccccc2)CC1 (stereo not drawn) — lower, 92.1%
- O=c1[nH]c(=O)n(C2CC(O)C(CO)O2)cc1CO (stereo not drawn) — lower, 96.1%
- COc1cc2oc(-c3cccc(C(=O)Nc4ccc(C#N)cc4)c3)cc(=O)c2c(O)c1OC — lower, 55.7%
- C=C(Cl)COC(=O)C(C)(C)O — lower, 94.8%
- CC(C)(C)OC(=O)N1Cc2cc3ccccc3nc2C1CO (stereo not drawn) — lower, 101%
- COc1cc(-c2cc(-c3ccc(Nc4nc(Nc5ccccc5)nc(Nc5ccc(Cl)cc5)n4)cc3)nc(N)n2)cc(OC)c1OC — lower, 60.2%
- CN(C)c1ccc(C#Cc2c(F)cccc2Cl)cc1 — lower, 81.3%
- NC(N)=N/N=C(/c1ccccc1)c1ccc(N)cc1 — lower, 95%
- O=C(Oc1ccc[nH]c1=O)c1cc([N+](=O)[O-])cc([N+](=O)[O-])c1 — lower, 99.5%
- Clc1ccc(-c2nnc(Cn3ccnc3)o2)cc1 — higher, 112%
- COc1cccc(CCC2CCCN(c3cc(C)nc(N)n3)C2)c1 (stereo not drawn) — lower, 17%
- O=C1Nc2ccccc2SC1C1SC(=S)N(Cc2ccccc2)C1=O (stereo not drawn) — lower, 86.2%
- NC(=Nc1ccc(N)cc1)C(N)=Nc1ccc(N)cc1 — lower, 97.2%
- OC(c1cccc(OCc2ccccc2)c1)c1nnc(-c2ccccc2)o1 (stereo not drawn) — lower, 84.9%
- CC[C@]1(O)C[C@H]2CN(CCc3c([nH]c4ccccc34)[C@@](C(=O)OC)(c3cc4c(cc3OC)N(C=O)[C@H]3[C@@](O)(C(=O)OC)[C@H](OC(C)=O)[C@]5(CC)C=CCN6CC[C@]43[C@@H]65)C2)C1 — lower, 28.8%
- CCN(CC)CC(=O)Nc1cccc(C(=O)OC(C)C)c1 — lower, 96.2%
- O=C1CSC(c2ccccc2O)N1c1nnc(Cn2cnnc2)o1 (stereo not drawn) — lower, 78.5%
- NS(=O)(=O)Oc1ccc(NC(=O)C23CC4CC(CC(C4)C2)C3)cc1Cl — lower, 82.9%
- COc1ccc(-c2nc3sccn3c2/C=C/C(=O)c2c[nH]c3ccccc23)cc1 — lower, 37.5%
- COc1ccc(C2=NC(=O)NC2c2ccc(OC)cc2)cc1 (stereo not drawn) — lower, 64%
- N=c1ccn2c(n1)OC1C(O)C(CO)OC12 (stereo not drawn) — lower, 10.3%
- Cl.Fc1c[c-]c(-c2ccccn2)c(F)c1.[Pt].c1ccc(P(c2ccccc2)C([PH+](c2ccccc2)c2ccccc2)[PH+](c2ccccc2)c2ccccc2)cc1 — lower, 11.7%
- N#Cc1c(-c2ccccc2)nc(SCC2CO2)nc1N1CCOCC1 (stereo not drawn) — lower, 76.6%
- CC(C)(C)N1CC(OC(N)=O)C1 — lower, 96.3%
- Cc1ccc(-n2nnc(C3=NCCc4c3[nH]c3ccc(Cl)cc43)c2C)cc1 — lower, 63%

For Cn1ncc2c(Nc3ccc(Br)cc3)nc(Nc3ccc(Br)cc3)nc21, the growth was -5.28% (active).
For COC1(CC[C@@H](C)COC2OC(CO)C(O)C(O)C2O)O[C@H]2C[C@H]3[C@@H]4CC=C5C[C@@H](OC6OC(CO)C(OC7OC(C)C(O)C(O)C7O)C(O)C6OC6OC(C)C(O)C(O)C6O)CC[C@]5(C)[C@H]4CC[C@]3(C)[C@H]2[C@@H]1C (stereo partly drawn), the growth was -95.9% (active).
For N=C(N)c1ccc(-c2ccc(-c3ccc(Cl)cc3Cl)o2)cc1, the growth was -94.7% (active).
For CN1CCN(c2ccc(Nc3ncc(Cl)c(NC[C@@H]4CCCO4)n3)cc2)CC1, the growth was 8.91% (active).
With COc1ccc(-c2cc(-c3ccc(Nc4nc(Nc5ccccc5)nc(Nc5ccc(Cl)cc5)n4)cc3)nc(N)c2C#N)cc1 the growth was -97.3% (active).
For CCNCCNc1cc(-c2cccc(C(F)(F)F)c2)c(C#N)c2nc3ccccc3n12, the growth was -85.7% (active).

COc1ccc(Cn2cnc3cc(C(=O)Nc4cccc5ccccc45)ccc32)c(OC)c1 showed a growth of 12.1% [30 µM].

tested on: SK-MEL-28 melanoma; assay: as above; conditions: 10 µM unless noted

Point of comparison: NC(=Nc1ccc(N)cc1)C(N)=Nc1ccc(N)cc1, growth 117%. Against it:
- COc1ccc(/C=C2\COc3ccc(O)cc3C2=O)c(OC)c1 — lower, 64%
- CN(C)CCC(O)(Cc1ccccc1)c1ccccc1 (stereo not drawn) — lower, 112%
- Cn1ncc2c(Nc3ccc(Br)cc3)nc(Nc3ccc(Br)cc3)nc21 — lower, 50.1%
- OC(COc1cccc2ccccc12)CN1CCN(c2ccccc2)CC1 (stereo not drawn) — lower, 105%
- O=c1[nH]c(=O)n(C2CC(O)C(CO)O2)cc1CO (stereo not drawn) — lower, 101%
- COc1cc2oc(-c3cccc(C(=O)Nc4ccc(C#N)cc4)c3)cc(=O)c2c(O)c1OC — lower, 32.8%
- C=C(Cl)COC(=O)C(C)(C)O — lower, 97.7%
- CC(C)(C)OC(=O)N1Cc2cc3ccccc3nc2C1CO (stereo not drawn) — lower, 101%
- COc1cc(-c2cc(-c3ccc(Nc4nc(Nc5ccccc5)nc(Nc5ccc(Cl)cc5)n4)cc3)nc(N)n2)cc(OC)c1OC — lower, 86.9%
- CN(C)c1ccc(C#Cc2c(F)cccc2Cl)cc1 — lower, 105%
- NC(N)=N/N=C(/c1ccccc1)c1ccc(N)cc1 — higher, 150%
- N=C(N)c1ccc(-c2ccc(-c3ccc(Cl)cc3Cl)o2)cc1 — lower, 46%
- O=C(Oc1ccc[nH]c1=O)c1cc([N+](=O)[O-])cc([N+](=O)[O-])c1 — higher, 122%
- Clc1ccc(-c2nnc(Cn3ccnc3)o2)cc1 — lower, 106%
- COc1cccc(CCC2CCCN(c3cc(C)nc(N)n3)C2)c1 (stereo not drawn) — lower, 50.2%
- O=C1Nc2ccccc2SC1C1SC(=S)N(Cc2ccccc2)C1=O (stereo not drawn) — lower, 58.8%
- OC(c1cccc(OCc2ccccc2)c1)c1nnc(-c2ccccc2)o1 (stereo not drawn) — lower, 108%
- CN1CCN(c2ccc(Nc3ncc(Cl)c(NC[C@@H]4CCCO4)n3)cc2)CC1 — lower, 50.9%
- CCN(CC)CC(=O)Nc1cccc(C(=O)OC(C)C)c1 — lower, 102%
- Cc1cc(N(CCCNc2ccnc3cc(Cl)ccc23)Cc2ccccn2)nc(N2CCCC2)n1 — lower, 88%
- O=C1CSC(c2ccccc2O)N1c1nnc(Cn2cnnc2)o1 (stereo not drawn) — lower, 102%
- CC(=O)c1sc(-c2ccccc2)cc1N — lower, 108%
- NS(=O)(=O)Oc1ccc(NC(=O)C23CC4CC(CC(C4)C2)C3)cc1Cl — lower, 104%
- COc1ccc(-c2nc3sccn3c2/C=C/C(=O)c2c[nH]c3ccccc23)cc1 — lower, 76.7%
- COc1ccc(C2=NC(=O)NC2c2ccc(OC)cc2)cc1 (stereo not drawn) — lower, 72.6%
- N=c1ccn2c(n1)OC1C(O)C(CO)OC12 (stereo not drawn) — lower, 53.3%
- Cl.Fc1c[c-]c(-c2ccccn2)c(F)c1.[Pt].c1ccc(P(c2ccccc2)C([PH+](c2ccccc2)c2ccccc2)[PH+](c2ccccc2)c2ccccc2)cc1 — lower, 34.4%
- CCCn1nc(-c2ccccc2)c2c(-c3ccccc3)onc2c1=O — lower, 95.5%
- N#Cc1c(-c2ccccc2)nc(SCC2CO2)nc1N1CCOCC1 (stereo not drawn) — lower, 64.7%
- CC(C)(C)N1CC(OC(N)=O)C1 — lower, 109%
- Cc1ccc(-n2nnc(C3=NCCc4c3[nH]c3ccc(Cl)cc43)c2C)cc1 — lower, 100%

Clc1ccc2c(NCCCN3CCN(c4nc(-n5ccnc5)nc5ccccc45)CC3)ccnc2c1 was tested, and the growth was -86.9% (active).
COC1(CC[C@@H](C)COC2OC(CO)C(O)C(O)C2O)O[C@H]2C[C@H]3[C@@H]4CC=C5C[C@@H](OC6OC(CO)C(OC7OC(C)C(O)C(O)C7O)C(O)C6OC6OC(C)C(O)C(O)C6O)CC[C@]5(C)[C@H]4CC[C@]3(C)[C@H]2[C@@H]1C (stereo partly drawn) was tested, and the growth was -95.7% (active).
For COc1ccc(-c2cc(-c3ccc(Nc4nc(Nc5ccccc5)nc(Nc5ccc(Cl)cc5)n4)cc3)nc(N)c2C#N)cc1, the growth was -72.9% (active).
For CCNCCNc1cc(-c2cccc(C(F)(F)F)c2)c(C#N)c2nc3ccccc3n12, the growth was -81.9% (active).

Compound COc1ccc(Cn2cnc3cc(C(=O)Nc4cccc5ccccc45)ccc32)c(OC)c1 has a growth of 60.6% [30 µM].
